Measured values from PubChem BioAssay (Tox21).
Values without a mark were called inactive. Active and inactive are the calls of the source. Calls come from the whole dose curve; as a rule, active = well fitted curve in the direction sought with a large enough effect in the repeat runs; inconclusive = weak or mixed curves; inactive = flat fitted curve, though single readings scatter.

Experiment: qHTS assay to test for compound auto fluorescence at 535 nm (green) in HEK293 cells (AID 720680)
Conditions: green autofluorescence 485/535 nm; series mostly up to 91.3 µM; fluorescence, % of fluorescein: at the top concentration
% is set by controls: 0 for no effect and ±100 for the full control effect.

| SMILES | fluorescence, % of fluorescein | outcome |
| --- | --- | --- |
| C=C1CCC2CC1C2(C)C (stereo not drawn) | 0.0045% |  |
| CN1CCCC(CC2c3ccccc3Sc3ccccc32)C1 (stereo not drawn) | 0.0892% [at 18.6 µM] |  |
| CC(C)c1nc(CN(C)C(=O)N[C@H](C(=O)N[C@@H](Cc2ccccc2)C[C@H](O)[C@H](Cc2ccccc2)NC(=O)OCc2cncs2)C(C)C)cs1 |  | inactive |
| CN1CCCC(n2nc(Cc3ccc(Cl)cc3)c3ccccc3c2=O)CC1 (stereo not drawn) | -0.0698% [at 46 µM] |  |
| O=C(O)CCCCCCCCCCCBr | -0.0475% |  |
| CCCCN1CCCC1C(=O)Nc1c(C)cc(C)cc1C (stereo not drawn) | -0.0773% [at 46 µM] |  |
| Cc1ccccc1N=C(N)Nc1ccccc1C | 0.0966% |  |
| CCOc1ccccc1O[C@H](c1ccccc1)[C@H]1CNCCO1 | 0.0098% [at 46 µM] |  |
| CCOC(=O)c1ccc(C#Cc2ccc3c(c2)C(C)(C)CCS3)nc1 | 0.0682% [at 46 µM] |  |
| C=C/C(C)=C/C/C=C(\C)CCC=C(C)C | 0.0657% |  |
| CCOC(=O)C1=C(C)NC(C)=C(C(=O)OC)C1c1cccc(Cl)c1Cl (stereo not drawn) | 0.196% [at 46 µM] |  |
| CN(C)CCC=C1c2ccccc2C=Cc2ccccc21 | -0.0788% [at 46 µM] |  |
| CN(C(=O)CN(CCO)CC(=O)N(C)C(C)(C)Cc1ccccc1)C(C)(C)Cc1ccccc1 | 0.0843% [at 18.6 µM] |  |
| CC(=O)c1ccc([N+](=O)[O-])cc1 | 0.0002% |  |
| CCCCCCCCCCCCCCN(CCO)CCO | -0.0197% |  |
| CC1=C(Br)C(=O)C(Br)=C/C1=C(/c1ccccc1S(=O)(=O)O)c1cc(Br)c(O)c(Br)c1C | -0.811% |  |
| COc1ccccc1NC(=O)c1cc2ccccc2cc1O | 0.205% |  |
| O=C(Nc1cccc2c(=O)cc(-c3nn[nH]n3)oc12)c1ccc(OCCCCc2ccccc2)cc1 | -0.0216% [at 46 µM] |  |
| O=C(O)c1cccc(-c2noc(-c3ccccc3F)n2)c1 | 0.0058% [at 46 µM] |  |
| O=C1c2ccccc2C(=O)N1CCc1noc(-c2ccc(CN3CCCCCC3)s2)n1 | -0.026% |  |
| OCCN1CCN(CCCN2c3ccccc3Sc3ccc(Cl)cc32)CC1 | -0.0167% [at 18.6 µM] |  |
| Cc1cc(=O)c2c(O)c3c(O)cc(=O)c4c3c3c(cc(O)c1c23)C(C)(C)C=4O | 4.72% [at 46 µM] |  |
| C[C@@H]1CC(=O)NN=C1c1ccc(NN=C(C#N)C#N)cc1 | -0.134% [at 46 µM] |  |
| C[C@H]1c2cccc(O)c2C(O)=C2C(=O)[C@]3(O)C(O)=C(C(N)=O)C(=O)[C@@H](N(C)C)[C@@H]3[C@@H](O)[C@@H]21 | -0.0876% [at 46 µM] |  |
| NNC(=O)CP(=O)(c1ccccc1)c1ccccc1 | 0.053% [at 46 µM] |  |
| CN(C)CCN1C(=O)c2ccccc2N(C)c2ccccc21 | 0.0114% [at 46 µM] |  |
| C[C@]1(Cn2ccnn2)[C@H](C(=O)O)N2C(=O)C[C@H]2S1(=O)=O | -0.0886% [at 46 µM] |  |
| CC1CC(OC(=O)C(O)c2ccccc2)CC(C)(C)N1C (stereo not drawn) |  | inactive |
| COc1ccccc1N1CCN(CC(O)COc2cccc3ccccc23)CC1 (stereo not drawn) | 0.127% [at 46 µM] |  |
| CC1=C(CC=O)C(C)(C)CCC1 | -0.222% |  |

Experiment: qHTS assay to test for compound auto fluorescence at 460 nm (blue) in HEK293 cell free culture (AID 720681); note: potency is the fitted concentration of half-maximal effect
Conditions: cell-free medium, autofluorescence 405/460 nm (blue); series mostly up to 91.3 µM; fluorescence, % of fluorescent control: at the top concentration
How it was run: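 Blue fluorescence (Ex 405/Em 460 nm, triamterene-equivalent) was read immediately after pin transfer of compound or DMSO into medium (DMEM, 10% FBS) without cells.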

| SMILES | fluorescence, % of fluorescent control | Potency |
| --- | --- | --- |
| C=C1CCC2CC1C2(C)C (stereo not drawn) | -0.0296% |  |
| CN1CCCC(CC2c3ccccc3Sc3ccccc32)C1 (stereo not drawn) | -0.0216% [at 18.6 µM] |  |
| CC(C)c1nc(CN(C)C(=O)N[C@H](C(=O)N[C@@H](Cc2ccccc2)C[C@H](O)[C@H](Cc2ccccc2)NC(=O)OCc2cncs2)C(C)C)cs1 |  | inactive |
| CC(C)(c1ccccc1)c1ccccc1 | 0.0832% |  |
| CN1CCCC(n2nc(Cc3ccc(Cl)cc3)c3ccccc3c2=O)CC1 (stereo not drawn) | 0.0034% [at 46 µM] |  |
| O=C(O)CCCCCCCCCCCBr | 0.042% |  |
| CCCCN1CCCC1C(=O)Nc1c(C)cc(C)cc1C (stereo not drawn) | -0.012% [at 46 µM] |  |
| Cc1ccccc1N=C(N)Nc1ccccc1C | -0.0502% |  |
| CCOc1ccccc1O[C@H](c1ccccc1)[C@H]1CNCCO1 | -0.0553% [at 46 µM] |  |
| C=C/C(C)=C/C/C=C(\C)CCC=C(C)C | 0.394% |  |
| Oc1cc2c(cc1O)[C@H]1c3ccc(O)c(O)c3OC[C@@]1(O)C2 | 5.98% [at 95.7 µM] |  |
| CC(=O)c1ccc([N+](=O)[O-])cc1 | -0.0975% |  |
| CCCCCCCCCCCCCCN(CCO)CCO | 0.51% |  |
| CC1=C(Br)C(=O)C(Br)=C/C1=C(/c1ccccc1S(=O)(=O)O)c1cc(Br)c(O)c(Br)c1C | -0.716% |  |
| COc1ccccc1NC(=O)c1cc2ccccc2cc1O |  | 44.7 µM (active) |
| O=C(Nc1cccc2c(=O)cc(-c3nn[nH]n3)oc12)c1ccc(OCCCCc2ccccc2)cc1 | -0.164% [at 46 µM] |  |
| O=C(O)c1cccc(-c2noc(-c3ccccc3F)n2)c1 | -0.0132% [at 46 µM] |  |
| O=C1c2ccccc2C(=O)N1CCc1noc(-c2ccc(CN3CCCCCC3)s2)n1 | -0.241% |  |
| Oc1c(I)cc(I)c2cccnc12 | 0.257% [at 46 µM] |  |
| CCCCC(CC)CN (stereo not drawn) | 0.0439% [at 95.7 µM] |  |
| OCCN1CCN(CCCN2c3ccccc3Sc3ccc(Cl)cc32)CC1 | -0.0053% [at 18.6 µM] |  |
| C[C@@H]1CC(=O)NN=C1c1ccc(NN=C(C#N)C#N)cc1 | -0.198% [at 46 µM] |  |
| C[C@H]1c2cccc(O)c2C(O)=C2C(=O)[C@]3(O)C(O)=C(C(N)=O)C(=O)[C@@H](N(C)C)[C@@H]3[C@@H](O)[C@@H]21 | 1.72% [at 46 µM] |  |
| NNC(=O)CP(=O)(c1ccccc1)c1ccccc1 | 0.622% [at 46 µM] |  |
| CN(C)CCN1C(=O)c2ccccc2N(C)c2ccccc21 | -0.0316% [at 46 µM] |  |
| COc1ccccc1N1CCN(CC(O)COc2cccc3ccccc23)CC1 (stereo not drawn) | 0.029% [at 46 µM] |  |
| CN1C(=O)OC(C)(C)C1=O |  | inactive |
| CC1=C(CC=O)C(C)(C)CCC1 | 0.0121% |  |
